Laboratory results: PubChem BioAssay (NCATS)
Results filed as inconclusive are left out. Active and inactive are the calls of the source. Calls follow the shape of the dose curve; as a rule, active = well fitted curve in the direction sought with a large enough effect; inconclusive = small, poorly fitted or top-dose-only effect, or another doubt; inactive = no such curve, though single readings can be large; an effect the other way counts as inactive or inconclusive.

Key:
CRL-7250 = normal cell line; assay: Cytotoxic Profiling of Annotated Libraries Using Quantitative High-Throughput Screening (AID 1296008); conditions: Five cell lines viability, CellTiter-Glo ATP luminescence, 48-72 h; max response: active compounds read low; also: nearly all actives have a fitted effect of over 60% in size; as to max response: % is scaled to controls: 0 for no effect and ±100 for the full control effect
In short: (§1)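 Compounds were pin-transferred onto cells and incubated 48 or 72 hr at 37 degree Celsius, 95% humidity. CellTiter-Glo was added, plates sat 10 min at room temperature, then ATP-coupled luminescence was imaged as the viability read-out.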

HEK293 = assay: as above; conditions: Five cell lines viability, CellTiter-Glo ATP luminescence, 48-72 h; max response: active compounds read low
In short: as §1

HaCat [1] = assay: as above; conditions: Five cell lines viability, CellTiter-Glo ATP luminescence, 48-72 h; max response: active compounds read low
In short: as §1

KB-3-1 = assay: as above; conditions: Five cell lines viability, CellTiter-Glo ATP luminescence, 48-72 h; max response: active compounds read low
In short: as §1

NIH3T3 [2] = assay: as above; conditions: Five cell lines viability, CellTiter-Glo ATP luminescence, 48-72 h; max response: active compounds read low
In short: as §1

NIH3T3 [3] = assay: qHTS assay to identify novel small-molecules to repurpose for Merkel cell carcinoma treatment (AID 1296009); conditions: MCC and control cell lines, CellTiter-Glo viability, 72 h; at 44.8 µM (top of the series) unless noted; also: nearly all actives have a fitted effect of over 60% in size
In short: (§2)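 Viability readout: ATP luminescence (CellTiter-Glo) after 72 hr drug exposure at 37 degree celsius. Dose-response format was 8 points for NPC and 11 points for MIPE; data normalized to in-plate controls.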

C33A = assay: Primary qHTS to identify gynecologic anti-cancer compounds using libraries of approved drugs and bioactive compounds (AID 1345084); conditions: Gynecologic cancer cell panel viability, ATPlite luminescence, 48 h; series mostly up to 57.5 µM; also: % is scaled to controls: 0 for no effect and ±100 for the full control effect; nearly all actives have a fitted effect of over 55% in size
In short: (§3)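 Cytotoxicity screen measuring ATP content by luciferase luminescence. Each compound is applied at five concentrations for 48 h at 37 C with 5% CO2.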

CAOV3 = assay: as above; conditions: Gynecologic cancer cell panel viability, ATPlite luminescence, 48 h; series mostly up to 57.5 µM
In short: as §3

CASKI = assay: as above; conditions: Gynecologic cancer cell panel viability, ATPlite luminescence, 48 h; series mostly up to 57.5 µM
In short: as §3

JEG-3 = assay: as above; conditions: Gynecologic cancer cell panel viability, ATPlite luminescence, 48 h; series mostly up to 57.5 µM
In short: as §3

Es-2 = assay: as above; conditions: Gynecologic cancer cell panel viability, ATPlite luminescence, 48 h; series mostly up to 57.5 µM
In short: as §3

HeLa = assay: as above; conditions: Gynecologic cancer cell panel viability, ATPlite luminescence, 48 h; series mostly up to 57.5 µM
In short: as §3

Hek293T [4] = assay: as above; conditions: Gynecologic cancer cell panel viability, ATPlite luminescence, 48 h, control line for the selectivity index; series mostly up to 57.5 µM
In short: as §3

HACAT [5] = assay: qHTS assay to identify novel small-molecules to repurpose for Merkel cell carcinoma treatment (AID 1296009); conditions: MCC and control cell lines, CellTiter-Glo viability, 72 h; at 44.8 µM (top of the series) unless noted; also: nearly all actives have a fitted effect of over 60% in size
In short: as §2

HEK293T [6] = assay: as above; conditions: MCC and control cell lines, CellTiter-Glo viability, 72 h; at 44.8 µM (top of the series) unless noted
In short: as §2

C=C1C2CCC3C(CCC4[C@@]3(C)CCC[C@@]4(C)C(=O)O)(C2)[C@@H]1OC(=O)/C(C)=C\C (stereo partly specified)
inactive: max response (CRL-7250) -44.5% | max response (HEK293) -104% | max response (HaCat [1]) -0.634% | max response (KB-3-1) 2.48% | outcome (NIH3T3 [2]) | outcome (NIH3T3 [3]) inactive [at 17.4 µM] | Potency (C33A) | Potency (CAOV3) | outcome (CASKI) | Potency (JEG-3)

C[C@@H]1[C@H](O)[C@@H]2OC(=O)C3=C2[C@H](CCC3)[C@@]12C[C@@H](c1ccoc1)OC2=O
inactive: max response (CRL-7250) 4.91% | max response (HEK293) -1.21% | max response (HaCat [1]) -22.1% | outcome (KB-3-1) | outcome (NIH3T3 [2]) | outcome (NIH3T3 [3]) | Potency (C33A) | outcome (CASKI) | Potency (Es-2) | Potency (HeLa) | Potency (Hek293T [4]) | Potency (JEG-3)

CC1=C2C3OC(=O)C(C)C3(O)CCC2(C)CCC1 (stereo unspecified)
inactive: max response (CRL-7250) 4.24% | max response (HEK293) 2.89% | max response (HaCat [1]) 0.93% | max response (KB-3-1) 2.02% | outcome (NIH3T3 [2]) | Potency (C33A) | Potency (CAOV3) | outcome (CASKI) | Potency (Es-2) | Potency (HeLa) | Potency (Hek293T [4]) | Potency (JEG-3)

CCCN1CCC[C@@H](c2cccc(S(C)(=O)=O)c2)C1
inactive: max response (CRL-7250) -1.62% | max response (HEK293) -20.6% | max response (HaCat [1]) -5% | max response (KB-3-1) -6.47% | outcome (NIH3T3 [2]) | outcome (NIH3T3 [3]) | Potency (C33A) | outcome (CASKI) | Potency (Es-2) | Potency (HeLa) | Potency (Hek293T [4]) | Potency (JEG-3)

CC(=O)NC(C(=O)OC1CCC(C)(C)C2CC=C3C(=O)OCC3C12C)C(C)C (stereo unspecified)
inactive: outcome (CRL-7250) | outcome (HaCat [1]) | outcome (KB-3-1) | max response (NIH3T3 [2]) 4.96% | outcome (HACAT [5]) | Potency (C33A) | Potency (CAOV3) | outcome (CASKI) | Potency (Es-2) | Potency (HeLa) | Potency (Hek293T [4]) | Potency (JEG-3)

COC(=O)C1(O)C(OC(C)=O)CCC2C3(CC(c4ccoc4)OC3=O)C(C)=CCC21C(=O)OC (stereo unspecified)
inactive: max response (CRL-7250) -2.77% | outcome (HaCat [1]) | max response (KB-3-1) 9.04% | outcome (NIH3T3 [2]) | outcome (HACAT [5]) inactive [at 17.4 µM] | Potency (C33A) | Potency (CAOV3) | outcome (CASKI) | Potency (Es-2) | Potency (HeLa) | Potency (Hek293T [4]) | Potency (JEG-3)

COC(=O)c1cc(OC)cc(OC)c1C(=O)c1c(OC)cc2c(c1O)C1CCC(O)C(C)(O2)O1 (stereo unspecified)
inactive: outcome (CRL-7250) | outcome (HaCat [1]) | outcome (KB-3-1) | outcome (NIH3T3 [2]) | outcome (HACAT [5]) inactive [at 17.4 µM] | outcome (NIH3T3 [3]) inactive [at 17.4 µM] | Potency (C33A) | Potency (CAOV3) | outcome (CASKI) | Potency (Es-2) | Potency (HeLa) | Potency (Hek293T [4]) | Potency (JEG-3)

COc1c2ccoc2nc2c(OC)c(O[C@@H]3O[C@@H](C)[C@H](O)[C@@H](O[C@@H]4O[C@H](CO)[C@@H](O)[C@H](O)[C@H]4O)[C@H]3OC(C)=O)ccc12
inactive: max response (CRL-7250) 0.0337% | outcome (HaCat [1]) | max response (KB-3-1) 9.99% | max response (NIH3T3 [2]) -1.67% | outcome (HACAT [5]) inactive [at 17.4 µM] | Potency (C33A) | Potency (CAOV3) | outcome (CASKI) | Potency (Es-2) | Potency (HeLa) | Potency (Hek293T [4]) | Potency (JEG-3)

C/C=C1/[C@H](O[C@@H]2O[C@H](CO)[C@@H](O)[C@H](O)[C@H]2O)OC=C2C(=O)O[C@@H]3C[C@@H](C(C)CO)[C@H](COC(=O)C[C@H]21)[C@H]3C (stereo partly specified)
inactive: max response (CRL-7250) 3.26% | outcome (HaCat [1]) | outcome (KB-3-1) | max response (NIH3T3 [2]) 1.25% | outcome (HACAT [5]) inactive [at 17.4 µM] | Potency (C33A) | Potency (CAOV3) | outcome (CASKI) | Potency (Es-2) | Potency (HeLa) | Potency (Hek293T [4]) | Potency (JEG-3)

C[C@@H]1C(=O)O[C@H]2[C@H]1CC[C@@]1(C)C(=O)C=C[C@@](C)(O)[C@H]21
inactive: max response (CRL-7250) -5.99% | max response (HaCat [1]) -2.04% | max response (KB-3-1) 1.69% | max response (NIH3T3 [2]) 4.77% | outcome (HEK293T [6]) | Potency (C33A) | Potency (CAOV3) | outcome (CASKI) | Potency (Es-2) | Potency (HeLa) | Potency (Hek293T [4]) | Potency (JEG-3)

CC1OC(O[C@H]2CC[C@@]3(C)C(CC[C@]4(C)C3CC=C3C5CC(C)(C)CC[C@]5(C(=O)OC5OC(CO)C(OC6OCC(OC7OCC(O)C(O)C7O)C(O)C6O)C(O)C5O)CC[C@]34C)C2(C)C)C(O)C(O)C1OC1OC(CO)C(O)C(OC2OC(CO)C(O)C(O)C2O)C1O (stereo partly specified)
inactive: max response (CRL-7250) -2.46% | outcome (HaCat [1]) | max response (KB-3-1) 2.43% | max response (NIH3T3 [2]) -1.17% | outcome (HACAT [5]) inactive [at 9.27 µM] | activity change, negative = cytotoxicity (C33A) -11.5% [at 6.55 µM] | activity change, negative = cytotoxicity (CAOV3) 2.33% [at 6.55 µM] | activity change, negative = cytotoxicity (CASKI) -4.77% [at 6.55 µM] | activity change, negative = cytotoxicity (Es-2) -1.46% [at 6.55 µM] | activity change, negative = cytotoxicity (HeLa) 1.79% [at 6.55 µM] | activity change, negative = cytotoxicity (Hek293T [4]) -4.99% [at 6.55 µM] | activity change, negative = cytotoxicity (JEG-3) -5.08% [at 6.55 µM]

CCC1(O)CC2c3cc(OC)c(OC)cc3CCN2CC1CC(C)C (stereo unspecified)
inactive: max response (CRL-7250) -19.7% | max response (HaCat [1]) -10.4% | max response (KB-3-1) 7.48% | outcome (NIH3T3 [2]) | outcome (NIH3T3 [3]) | Potency (C33A) | outcome (CASKI) | Potency (Es-2) | Potency (HeLa) | Potency (Hek293T [4]) | Potency (JEG-3)

C=C1C2(C)CC3C4(C)OC(C5OC56C4=CC(=O)OC6(C)C)C3(C)C13C(=O)OC(C)C3(O)C2=O (stereo unspecified)
inactive: max response (CRL-7250) -6.5% | outcome (HaCat [1]) | max response (KB-3-1) 7.16% | max response (NIH3T3 [2]) 2.35% | outcome (HACAT [5]) inactive [at 17.4 µM] | Potency (C33A) | Potency (CAOV3) | outcome (CASKI) | Potency (Es-2) | Potency (HeLa) | Potency (Hek293T [4]) | Potency (JEG-3)

CC(C)=CCC[C@](C)(O[C@@H]1O[C@H](CO[C@@H]2O[C@@H](CO)[C@H](O)[C@H]2O[C@@H]2OC[C@@H](O)[C@H](O)[C@H]2O)[C@@H](O)[C@H](O)[C@H]1O)[C@H]1CC[C@]2(C)[C@@H]1[C@H](O)CC1[C@@]3(C)CC[C@H](O[C@@H]4O[C@H](CO)[C@@H](O)[C@H](O)[C@H]4O[C@@H]4O[C@H](CO)[C@@H](O)[C@H](O)[C@H]4O)C(C)(C)C3CC[C@]12C (stereo partly specified)
inactive: max response (CRL-7250) 4.19% | outcome (HaCat [1]) | max response (KB-3-1) 8.39% | max response (NIH3T3 [2]) 4.58% | outcome (HACAT [5]) inactive [at 9.27 µM] | activity change, negative = cytotoxicity (C33A) 7.16% [at 6.55 µM] | activity change, negative = cytotoxicity (CAOV3) 9.01% [at 6.55 µM] | activity change, negative = cytotoxicity (CASKI) 10.9% [at 6.55 µM] | activity change, negative = cytotoxicity (Es-2) 4.94% [at 6.55 µM] | activity change, negative = cytotoxicity (HeLa) -1.43% [at 6.55 µM] | activity change, negative = cytotoxicity (Hek293T [4]) 2.28% [at 6.55 µM] | activity change, negative = cytotoxicity (JEG-3) 5.39% [at 6.55 µM]
